{"source": "PubChem BioAssay", "note": "A number with no mark means an inactive call.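 How the source made its calls: active means differentiation response of at least 50%, scaled between solvent and reference control, from cells with both markers; inactive means the rest.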"}
{"assay": "AML differentiation inducers, ER-HoxA9 marrow cells – cell-based, GFP/MAC1 double positive, flow cytometry, validation set, primary screen (AID 588685);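 further: compound exposure lasts four days before antibody staining and flow analysis; 0% = DMSO wells and 100% = 5 µM fulvestrant positive control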", "conditions": "stronger effect = higher value, normalized: vehicle 0, fulvestrant 100", "units": {"differentiation response": "%"}}
{"smiles": "CS(=O)(=O)Oc1ccc2c(c1)O/C(=C\\C=C\\c1ccccc1)C2=O", "differentiation response": 30.5}
{"smiles": "CC(C)NC[C@@H](O)c1ccc(O)c(O)c1", "differentiation response": -7.5}
{"smiles": "CN1CCc2cccc3c2[C@H]1Cc1ccc(O)c(O)c1-3", "differentiation response": 20.8}
{"smiles": "O=C(NCCN1CCOCC1)c1ccc(Cl)cc1", "differentiation response": 15.9}
{"smiles": "O=C(NCCN1CCCCC1)c1c(O)c2ccccc2[nH]c1=O", "differentiation response": 21.8}
{"smiles": "COc1ccc(S(=O)(=O)N2CCN(C(=O)COc3ccc4c(C)cc(=O)oc4c3)CC2)cc1", "differentiation response": 4}
{"smiles": "COc1ccc2cc(-c3nc4ccccc4n3C)c(=O)oc2c1", "differentiation response": 17.8}
{"smiles": "CCn1c(=N)c(C(=O)NC)cc2c(=O)n3cccc(C)c3nc21", "differentiation response": 24.7}
{"smiles": "Oc1ccc(Cl)cc1Cc1cc(Cl)ccc1O", "differentiation response": 4.2}
{"smiles": "COC(=O)c1cc(-c2ccc(OC)c(OC)c2)on1", "differentiation response": 31.5}
{"smiles": "CNc1nc(N(C)C)nc(N(C)C)n1", "differentiation response": 41.3}
{"smiles": "C(=C\\c1ccccc1)/CN1CCN(C(c2ccccc2)c2ccccc2)CC1", "differentiation response": 1.64}
{"smiles": "Cc1[nH]c2ccccc2c1C(=O)CN1CCCC1", "differentiation response": 28.6}
{"smiles": "CCOc1ccccc1C(=O)NCCC(=O)O", "differentiation response": 16.9}
